# Test results reported in PubChem BioAssay.
# “And” between values parts separate entries of the source, which are not always exact repeats. Equal entries are not always repeated. Inconclusive results are not listed. For part of these data: Potency and affinity values are given separately. The source made the active and inactive calls. Unless noted, no rule for the calls is given here.
# What was measured:
# [1] = molecular target: ATP-dependent translocase ABCB1 (Homo sapiens) (UniProt P08183); assay: P-glycoprotein substrate transport blockade – cell-based (AID 377; in the data active = fluorescence slope change above about 50%); details: MDR1-expressing cells, fluorescent substrate accumulation slope; stronger effect = higher value; concentration not given here
# Chain of ATP-dependent translocase ABCB1 (Homo sapiens) (P08183 whole entry, looked up): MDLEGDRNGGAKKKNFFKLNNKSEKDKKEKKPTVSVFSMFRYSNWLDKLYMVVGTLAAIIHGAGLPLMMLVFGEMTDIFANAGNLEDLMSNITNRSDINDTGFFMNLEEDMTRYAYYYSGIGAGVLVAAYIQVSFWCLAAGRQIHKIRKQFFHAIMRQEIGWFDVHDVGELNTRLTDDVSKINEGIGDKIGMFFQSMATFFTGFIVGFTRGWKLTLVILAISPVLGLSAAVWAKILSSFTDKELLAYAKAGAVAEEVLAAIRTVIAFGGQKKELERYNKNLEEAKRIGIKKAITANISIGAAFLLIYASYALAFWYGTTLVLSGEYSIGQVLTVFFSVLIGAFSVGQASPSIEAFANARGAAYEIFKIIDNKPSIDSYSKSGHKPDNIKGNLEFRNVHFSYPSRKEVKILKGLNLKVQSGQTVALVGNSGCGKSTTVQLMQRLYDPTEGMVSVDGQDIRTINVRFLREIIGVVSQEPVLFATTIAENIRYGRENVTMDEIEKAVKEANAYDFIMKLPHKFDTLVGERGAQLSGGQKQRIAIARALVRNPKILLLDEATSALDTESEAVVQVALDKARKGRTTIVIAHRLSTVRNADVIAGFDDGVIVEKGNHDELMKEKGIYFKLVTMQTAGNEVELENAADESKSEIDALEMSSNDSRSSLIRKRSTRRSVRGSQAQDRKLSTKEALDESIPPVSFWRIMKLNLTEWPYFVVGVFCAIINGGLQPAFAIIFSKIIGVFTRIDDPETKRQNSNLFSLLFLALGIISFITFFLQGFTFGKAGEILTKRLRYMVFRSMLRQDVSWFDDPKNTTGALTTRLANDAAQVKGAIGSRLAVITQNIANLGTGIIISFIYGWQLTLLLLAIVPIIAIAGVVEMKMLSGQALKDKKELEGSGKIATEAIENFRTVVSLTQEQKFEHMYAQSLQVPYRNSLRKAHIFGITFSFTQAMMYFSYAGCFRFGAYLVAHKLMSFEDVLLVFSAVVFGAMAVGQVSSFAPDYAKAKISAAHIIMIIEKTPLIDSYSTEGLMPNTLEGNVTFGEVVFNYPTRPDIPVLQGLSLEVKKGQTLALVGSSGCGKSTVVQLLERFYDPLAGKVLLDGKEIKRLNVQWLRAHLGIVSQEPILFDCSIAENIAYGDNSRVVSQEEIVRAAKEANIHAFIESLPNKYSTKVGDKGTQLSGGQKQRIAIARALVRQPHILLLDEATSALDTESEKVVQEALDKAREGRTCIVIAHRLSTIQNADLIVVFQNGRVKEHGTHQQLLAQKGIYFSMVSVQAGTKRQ
# [2] = blockers of polyQ-driven CASP3 activation – cell-based (AID 1583); details: polyglutamine-induced caspase-3 activation, cell assay; stronger effect = higher value;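 tested at 10 µM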
# [3] = restoration of touch response, mutant HTT neurons – whole organism, C. elegans mechanosensory neurons, N-terminal huntingtin (AID 1599); details: C. elegans polyQ-huntingtin mechanosensory neurons, stronger effect = higher value
# [4] = glutamate transport activators, MN-1 cells, MN-1 cell line (AID 1612); details: MN-1 motor neuron cells, stronger effect = higher value;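 also: tested at 1 µM final; 0% = mean of DMSO vehicle wells on each plate; positive means more glutamate uptake than control and negative means less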
# [5] = GFP-Q80 aggregate reduction, neuronal-like cells, cell-based, NGF-treated PC12, GFPQ80 (AID 1614); details: PC12 NGF-treated GFP-polyQ80 inclusion reduction;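 also: lower means fewer inclusions and 0 means no inclusions at all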
# [6] = 75Q-TubH aggregate inhibition, S. cerevisiae, yeast (AID 1616); details: S. cerevisiae 75Q-TubH polyglutamine aggregation suppression; stronger effect = higher value
# [7] = compounds altering circadian rhythm period length – cell-based, LOPAC library, luminescence reporter (AID 2774); details: circadian reporter cells, at 7 µM, actives lie on both sides;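 also: values are relative to mean of DMSO wells on each plate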
# [8] = compounds altering viability of human ES cells (AID 493140); details: human embryonic stem cell survival screen; stronger effect = higher value;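 also: cells exposed to compounds for four days before counting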
# [9] = compounds altering Cy5-DNA-NS3h complex signal – biochemical, LOPAC1280, artefact control for HCV NS3 helicase inhibitor project (AID 687037); details: Cy5-DNA-NS3h complex fluorescence interference counterscreen
# [10] = tested on: Aerobactin synthetase IucA (Klebsiella pneumoniae, hypervirulent); assay: biochemical IucA inhibition screen of LOPAC library by absorbance (AID 1346212); details: IucA enzyme assay, absorbance (OD) readout; stronger effect = lower value;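 tested at 8 µM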;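 also: 100% = no compound wells and 0% = no enzyme wells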
# [11] = blockers of cellular phospholipid synthesis – cell-based, LOPAC library, screen 4, primary screen (AID 1347384); details: animal cells, phospholipid biosynthesis inhibition screen; at 10 µM
# [12] = tested on: Hepatitis C virus NS3 helicase; assay: blockers of NS3h binding to ssDNA – biochemical, fluorescence polarization, LOPAC1280 library, primary screen (AID 687035; in the data active = inhibition above about 37%); details: Purified HCV NS3 helicase, Cy5-dT15 ssDNA binding fluorescence polarization; stronger effect = higher value; concentration not given here
# [13] = modulation of C. elegans fzo-1 (AID 1259413);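 also: fzo-1 mutant C. elegans worms in liquid wells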; details: C. elegans fzo-1 modulator screen, mean read-out; stronger effect = higher value
# [14] = tested on: F380Y; assay: BK channel mutant inhibitors and activators – cell-based, U2OS BacMam, thallium flux, beta subunits, selectivity assay, profiling panel (AID 1259406;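 active = thallium flux through the channel raised or lowered by more than 3 SD from vehicle-only wells, actives on both sides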;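 also: initial slope of Thallos dye fluorescence rise after thallium is added; log ratio against the mean of 0.3% DMSO vehicle wells on the same plate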); details: U2OS BacMam BK variants, at 30 µM
# [15] = tested on: F380Y/beta2Delta; assay: as above; details: U2OS BacMam BK variants, at 30 µM
# [16] = tested on: R275C; assay: as above; details: U2OS BacMam BK variants, at 30 µM
# [17] = tested on: R275C/beta1; assay: as above; details: U2OS BacMam BK variants, at 30 µM
# [18] = tested on: R275C/beta2Delta; assay: as above; details: U2OS BacMam BK variants, at 30 µM
smiles,measurement,setting,value
O=C(CCCN1CCC2(CC1)C(=O)NCN2c1ccccc1)c1ccc(F)cc1,fluorescence slope change,[1],202% (active)
same,inhibition,[2],-14.9%
same,rescue above control,[3],4.9
same,glutamate uptake change,[4],-22.8%
same,inclusion score,[5],2
same,aggregation suppression score,[6],1.1
same,period change,[7],0.035 h (inactive)
same,survival,[8],7.92 (inactive)
same,fluorescence ratio (interference),[9],1 (inactive)
same,remaining activity,[10],121% (inactive)
same,outcome,[11],inactive
C=C(C)[C@H]1CN[C@H](C(=O)O)[C@H]1CC(=O)O,period change,[7],0.025 h (inactive)
same,inhibition,[12],-3% (inactive)
same,fluorescence ratio (interference),[9],1 (inactive)
same,remaining activity,[10],119% (inactive)
same,outcome,[11],inactive
NCC(CC(=O)O)c1ccc(Cl)cc1 (configuration not stated),fluorescence slope change,[1],76.7% (active)
same,inhibition,[2],-4.56%
same,rescue above control,[3],5.24
same,glutamate uptake change,[4],-15.4%
same,inclusion score,[5],2
same,aggregation suppression score,[6],1.13
same,period change,[7],0.145 h (inactive)
same,survival,[8],9.17 (inactive)
same,inhibition,[12],-1% (inactive)
same,fluorescence ratio (interference),[9],0.9 (inactive)
same,outcome,[11],inactive
Clc1ccc(CSC(Cn2ccnc2)c2ccc(Cl)cc2Cl)cc1 (configuration not stated),fluorescence slope change,[1],21.9% (inactive)
same,inhibition,[2],16.4%
same,rescue above control,[3],23
same,glutamate uptake change,[4],6.86%
same,aggregation suppression score,[6],0.000314
same,survival,[8],7.67 (inactive)
Cc1cccc(C)c1NC1=NCCCS1,fluorescence slope change,[1],18% (inactive)
same,inhibition,[2],-1.23%
same,rescue above control,[3],-0.14
same,glutamate uptake change,[4],-9.68%
same,inclusion score,[5],2
same,aggregation suppression score,[6],1.27
same,period change,[7],-0.19 h (inactive)
same,survival,[8],6.75 (inactive)
same,inhibition,[12],-2% (inactive)
same,fluorescence ratio (interference),[9],1 (inactive)
same,remaining activity,[10],121% (inactive)
same,outcome,[11],inactive
C[C@H]1C(=O)O[C@@H]2CCN3CC=C(COC(=O)[C@](C)(O)[C@]1(C)O)[C@H]23,fluorescence slope change,[1],24.9% (inactive)
same,inhibition,[2],11.2%
same,rescue above control,[3],10.3
same,glutamate uptake change,[4],4%
same,inclusion score,[5],2
same,aggregation suppression score,[6],1.12
same,survival,[8],1.5 (inactive)
O=[N+]([O-])O[C@H]1CO[C@H]2[C@@H]1OC[C@H]2O[N+](=O)[O-],fluorescence slope change,[1],-12.8% (inactive)
same,inhibition,[2],15%
same,rescue above control,[3],-2.31
same,glutamate uptake change,[4],-15.4%
same,inclusion score,[5],1
same,aggregation suppression score,[6],1.27
same,survival,[8],6 (inactive)
N[C@@H]1C[C@H]1c1ccccc1,survival,[8],34.7 (inactive)
same,remaining activity,[10],95.5% (inactive)
CCC1(CC)C(=O)C=CNC1=O,fluorescence slope change,[1],54.5% (active)
same,inhibition,[2],13.3% and -20.6%
same,rescue above control,[3],1.62 and 19.3
same,glutamate uptake change,[4],-11.1% and -15%
same,inclusion score,[5],2
same,aggregation suppression score,[6],0.581 and 1.33
same,survival,[8],10.8 (inactive)
c1ccc2c(c1)sc1ccccc12,inhibition,[2],11%
same,rescue above control,[3],18.8
same,glutamate uptake change,[4],-0.7%
same,aggregation suppression score,[6],0.0947
C[C@@H]1O[C@@H](O[C@H]2C[C@@H](O)[C@]3(CO)[C@H]4[C@H](O)C[C@]5(C)[C@@H](C6=CC(=O)OC6)CC[C@]5(O)[C@@H]4CC[C@]3(O)C2)[C@H](O)[C@H](O)[C@H]1O,period change,[7],-0.18 h (inactive)
same,survival,[8],1.08 (inactive)
same,inhibition,[12],-4% (inactive)
same,fluorescence ratio (interference),[9],1 (inactive)
same,remaining activity,[10],109% (inactive)
same,outcome,[11],inactive
COc1ccccc1N1CCNCC1,period change,[7],0.075 h (inactive)
same,inhibition,[12],-4% (inactive)
same,fluorescence ratio (interference),[9],0.9 (inactive)
same,remaining activity,[10],96.8% (inactive)
same,outcome,[11],inactive
CCCCCCCCC(=O)NCc1ccc(O)c(OC)c1,period change,[7],0.08 h (inactive)
Clc1ccc(C(OCCN2CCCCC2)c2ccccc2)cc1 (configuration not stated),fluorescence slope change,[1],54.5% (active)
same,inhibition,[2],4.2%
same,glutamate uptake change,[4],29.4%
same,aggregation suppression score,[6],1.4
same,survival,[8],3.58 (inactive)
COc1ccc(Cc2nccc3cc(OC)c(OC)cc23)cc1OC,fluorescence slope change,[1],84.8% (active)
same,inhibition,[2],3.42%
same,rescue above control,[3],14.9
same,glutamate uptake change,[4],-13.9%
same,inclusion score,[5],2
same,aggregation suppression score,[6],1.65
same,period change,[7],-0.02 h (inactive)
same,survival,[8],5.5 (inactive)
same,inhibition,[12],-1% (inactive)
same,fluorescence ratio (interference),[9],1 (inactive)
same,remaining activity,[10],119% (inactive)
Cc1cc(O)ccc1Cl,inhibition,[2],17.2%
same,rescue above control,[3],2.39
same,glutamate uptake change,[4],-10.2%
same,inclusion score,[5],2
same,aggregation suppression score,[6],0.639
CC(=O)[O][Hg][c]1ccccc1,rescue above control,[3],0
same,glutamate uptake change,[4],-17.8%
same,aggregation suppression score,[6],-0.131
NCCc1cc(O)c(O)cc1O,inhibition,[2],18.9%
same,rescue above control,[3],-4.94
same,glutamate uptake change,[4],-13.1%
same,aggregation suppression score,[6],1.41
CC(C)(C)NCC(O)c1cc(Cl)c(N)c(Cl)c1 (configuration not stated),fluorescence slope change,[1],-2.7% (inactive)
same,inhibition,[2],5.01%
same,rescue above control,[3],-3.16
same,glutamate uptake change,[4],-4.4%
same,inclusion score,[5],2
same,aggregation suppression score,[6],1.64
same,survival,[8],11.5 (inactive)
CC(=O)NC1CCSC1=O (configuration not stated),survival,[8],5.75 (inactive)
NC(=O)c1cc([N+](=O)[O-])cc([N+](=O)[O-])c1,inhibition,[2],-15.4%
same,rescue above control,[3],-6.77
same,glutamate uptake change,[4],-3.86%
same,inclusion score,[5],2
same,aggregation suppression score,[6],1.47
Oc1ccc(Cl)cc1,inhibition,[2],-57%
same,rescue above control,[3],0.9
same,glutamate uptake change,[4],4.5%
same,inclusion score,[5],2
same,aggregation suppression score,[6],0.223
NC(=O)CN1CCCC1=O,fluorescence slope change,[1],61.1% (active)
same,inhibition,[2],13.3%
same,rescue above control,[3],-11
same,glutamate uptake change,[4],-1.66%
same,inclusion score,[5],2
same,aggregation suppression score,[6],1.37
same,period change,[7],0.015 h (inactive)
same,survival,[8],17.8 (inactive)
same,inhibition,[12],-4% (inactive)
same,fluorescence ratio (interference),[9],1 (inactive)
same,remaining activity,[10],110% (inactive)
same,outcome,[11],inactive
CC(=O)Nc1cc([As](=O)(O)O)ccc1O,inhibition,[2],-3.61%
same,rescue above control,[3],-5.17
same,glutamate uptake change,[4],-5.59%
same,inclusion score,[5],2
same,aggregation suppression score,[6],1.35
CC[n+]1c(-c2ccccc2)c2cc(N)ccc2c2ccc(N)cc21,inhibition,[2],24.8%
same,rescue above control,[3],0
same,glutamate uptake change,[4],5.78%
same,aggregation suppression score,[6],0.0827
O=c1oc2ccccc2c(O)c1Cc1c(O)c2ccccc2oc1=O,fluorescence slope change,[1],-7.2% (inactive)
same,inhibition,[2],3.41%
same,glutamate uptake change,[4],-38%
same,inclusion score,[5],1
same,aggregation suppression score,[6],1.26
same,survival,[8],4.42 (inactive)
CC(C)[N+](C)(CCC(C(N)=O)(c1ccccc1)c1ccccc1)C(C)C,inhibition,[2],22%
same,rescue above control,[3],-11.8
same,glutamate uptake change,[4],20%
same,inclusion score,[5],1.5
same,aggregation suppression score,[6],1.25
same,survival,[8],6.08 (inactive)
COc1c2c(cc3c1OCO3)CCN(C)C2,fluorescence slope change,[1],4% (inactive)
same,survival,[8],4.08 (inactive)
CNC(C)(C)Cc1ccccc1,fluorescence slope change,[1],29.7% (inactive)
same,inhibition,[2],-8.9%
same,rescue above control,[3],-1.26
same,glutamate uptake change,[4],3.05%
same,inclusion score,[5],2
same,aggregation suppression score,[6],1.35
same,survival,[8],4.83 (inactive)
CC1=C2[C@H]3OC(=O)[C@@H](C)[C@@H]3CC[C@@]2(C)C=CC1=O,survival,[8],2.25 (inactive)
CCCCCCCCCCCCCCCC[N+](C)(C)C,inhibition,[2],66.5%
same,rescue above control,[3],0
same,glutamate uptake change,[4],-41.1%
same,aggregation suppression score,[6],-0.0208
CN1C(=O)CN=C(c2ccccc2)c2cc([N+](=O)[O-])ccc21,mean signal,[13],228 (inactive)
same,log fold change Tl+ flux,[14],0.0275 (inactive)
same,log fold change Tl+ flux,[15],0.0676 (inactive)
same,log fold change Tl+ flux,[16],-0.00261 (inactive)
same,log fold change Tl+ flux,[17],-0.0104 (inactive)
same,log fold change Tl+ flux,[18],0.0315 (inactive)
CNCC(O)c1ccc(O)cc1 (configuration not stated),period change,[7],-0.045 h (inactive)
same,survival,[8],2.92 (inactive)
same,inhibition,[12],-2% (inactive)
same,fluorescence ratio (interference),[9],1 (inactive)
same,mean signal,[13],258 (inactive)
same,outcome,[11],inactive
same,log fold change Tl+ flux,[14],-0.0218 (inactive)
same,log fold change Tl+ flux,[15],0.0172 (inactive)
same,log fold change Tl+ flux,[16],-0.0246 (inactive)
same,log fold change Tl+ flux,[17],0.022 (inactive)
same,log fold change Tl+ flux,[18],0.0197 (inactive)
O=C(O)C(Cl)Cl,mean signal,[13],259 (inactive)
same,log fold change Tl+ flux,[14],-0.0365 (inactive)
same,log fold change Tl+ flux,[15],-0.00825 (inactive)
same,log fold change Tl+ flux,[16],-0.098 (inactive)
same,log fold change Tl+ flux,[17],0.0188 (inactive)
same,log fold change Tl+ flux,[18],-0.00393 (inactive)
COc1cc(N)c(Cl)cc1C(=O)NC1CN2CCC1CC2 (configuration not stated),mean signal,[13],253 (inactive)
C[N+]1(CCC(C(N)=O)(c2ccccc2)c2ccccc2)CCCCC1,mean signal,[13],231 (inactive)
same,log fold change Tl+ flux,[14],0.00354 (inactive)
same,log fold change Tl+ flux,[15],0.00809 (inactive)
same,log fold change Tl+ flux,[16],-0.0159 (inactive)
same,log fold change Tl+ flux,[17],-0.0271 (inactive)
same,log fold change Tl+ flux,[18],-0.0181 (inactive)
